Bioassay records deposited in PubChem by National Center for Advancing Translational Sciences (NCATS).
Most compounds without a hit are left out; they make up all but 5.7% or so of the library.
KB-3-1 cytotox: KB-3-1 parental cell cytotoxicity; KB-3-1 viability, CellTiter-Glo ATP luminescence, 72 h; Potency, µM (top dose mostly 46.1 µM), usual class: cytotoxic; hit rate 1.4% among 400,000; AID 1347075; further: nearly all actives have a fitted effect of over 60% in size
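Cytotoxicity in the drug-sensitive parental line KB-3-1 was scored as loss of CellTiter-Glo luminescence following 72 h incubation with compound. Values come from curve fitting of normalized concentration-response data.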
KB-V1 MDR tox: kills drug-selected multidrug resistant KB-V1 cells; KB-V1 MDR cells viability, CellTiter-Glo, 72 h; Potency, µM (series often up to 46.1 µM), most hits filed as cytotoxic; hit rate 3.4% among 400,000; AID 1347076; further: nearly all actives have a fitted effect of over 60% in size
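In this primary screen, KB-V1 cells overexpressing P-gp are incubated with library compounds (lowest to highest concentration) for 72 h at 37 degrees C before a luminescent ATP viability read.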
Nrf2 block: inhibitors of Nrf2 signaling; Potency, µM (top dose mostly 46 µM), most hits filed as inhibitors; hit rate 2.1% among 360,000; A549 ARE-Fluc reporter, luciferase luminescence, 18-24 h; further: nearly all actives have a fitted effect of over 60% in size
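Concentration-response testing used A549 ARE_Fluc cells at 5000 cells/well. Following an 18-24 h compound incubation, viability was read by fluorescence (Ex 405/Em 525) and luciferase output by luminescence.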
Giardia kill: kills Giardia lamblia. Giardia lamblia trophozoite viability. activity change, % at 7.66 µM, hits read low. hit rate 0.15% among 340,000. AID 540267; in the data active means activity change below about -80%; inconclusive means between about -30% and that limit;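 further: parasites exposed to compound for two days anaerobically before the ATP read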
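Giardia trophozoites, 100 cells per well, were exposed to compounds for 48 hrs at 37 deg C under anaerobic conditions; viability was then read as ATP content by bioluminescence after 15-30 min at room temperature.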
A549 viability: counter-screen for Nrf2 inhibitors: cytotoxicity in A549 cells. A549 ARE-Fluc cells, CellTiter-Fluor viability, 18-24 h. Potency, µM (doses to about 46 µM), most hits filed as inhibitors. hit rate 0.16% among 390,000. AID 504648
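A549 ARE-Fluc cells in 5% FBS OPTI-MEM, 5000 cells/well, rested 2 h then exposed to compounds in concentration-response for 18-24 h at 37 °C. Viability by CellTiter-Fluor fluorescence (Ex 405/Em 525) after 30 min; luciferase luminescence (BugLite, 15 min, RT) read afterwards.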
PI4K2A block: PI4K2A (human) kinase inhibition | Q9BTU6 | purified PI4K2A, ADP-Glo luminescence, 1 h; active compounds read low | activity change, negative = inhibition, % at 76.9 µM | hit rate 0.13% among 420,000 | AID 1346378; in the data active means activity change below about -50%; inconclusive means mostly about -30% to -49%
Target sequence (Q9BTU6 whole entry, looked up): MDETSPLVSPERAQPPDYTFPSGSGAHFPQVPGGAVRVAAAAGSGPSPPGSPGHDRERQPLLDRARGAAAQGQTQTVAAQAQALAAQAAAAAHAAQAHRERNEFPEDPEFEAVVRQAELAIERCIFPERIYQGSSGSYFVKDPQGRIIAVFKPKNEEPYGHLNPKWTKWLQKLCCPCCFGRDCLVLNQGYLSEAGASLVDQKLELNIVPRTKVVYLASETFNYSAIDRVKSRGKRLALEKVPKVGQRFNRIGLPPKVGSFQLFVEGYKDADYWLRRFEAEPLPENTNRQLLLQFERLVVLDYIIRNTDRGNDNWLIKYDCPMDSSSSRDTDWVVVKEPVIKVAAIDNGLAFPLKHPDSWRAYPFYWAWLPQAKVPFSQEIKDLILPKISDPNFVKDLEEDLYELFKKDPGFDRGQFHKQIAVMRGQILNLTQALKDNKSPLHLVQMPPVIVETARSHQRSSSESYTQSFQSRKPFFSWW
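Compounds are screened against recombinant PI4K2A using PI as substrate and ATP, the latter dispensed at 300 microM. Reactions run one hour at ambient temperature before ADP-Glo detection; full inhibition defined by wells lacking enzyme.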
Numbers stand for hits; - = inactive; ? = inconclusive; . = no result given. Unless noted, the call rests on the fitted dose curve; in most records, active means well fitted curve in the direction sought with a large enough effect; inconclusive means small, poorly fitted or top-dose-only effect, or another doubt; inactive means no such curve, though single readings can be large; an effect the other way counts as inactive or inconclusive.

SMILES	KB-3-1 cytotox	KB-V1 MDR tox	Nrf2 block	Giardia kill	A549 viability	PI4K2A block
Cc1noc(C)c1-c1ccc2ncnc(NCc3ccccc3F)c2c1	.	.	20.6µM	.	-	.
C/C=C(/CCC1NCCc2c1[nH]c1ccccc21)[Si](C)(C)C (centres undefined)	18.4µM	11.6µM	-	-	-	-
c1csc(-c2nnc(Cc3cccc4ccccc34)o2)c1	-	15µM	-	-	-	-
CC(C)c1ccc(NC(=O)N2CCc3nc(NCc4cccc(Oc5ccccc5)c4)ncc3C2)cc1	?	?	.	.	.	-
COc1ccc(Br)cc1/C=N/NC(=O)c1ccco1	-	-	?	-	-	-
COc1ccc2c(c(-c3ccccc3)cn2C)c1-c1ccccc1	.	.	.	.	.	-
COc1cccc(-c2csc(N3CCN(CC(=O)NNC(=O)c4ccc(Cl)cc4)CC3)n2)c1	-	?	?	-	?	-
Cc1ccc2sc(N(CCCN(C)C)C(=O)c3ccc(S(=O)(=O)N(C)C4CCCCC4)cc3)nc2c1C	23µM	18µM	-	-	-	-
CCOC(=O)N1CCN(Cc2cc(=O)oc3ccc(Cl)cc23)CC1	-	18µM	-	-	?	-
CCOc1ccc(C(=O)N(CN2CCCC2=O)c2ccc(C)cc2)cc1	-	4.6µM	-	-	?	-
CCOc1ccc(NC(=O)NCCCn2c(C)nc3cc(C)c(C)cc32)cc1	-	23µM	-	-	-	-
Cc1ccc2[nH]c(=O)c(CN(Cc3ccc4c(c3)OCO4)Cc3nnnn3C3CCCC3)cc2c1	-	18µM	-	-	-	-
CC1=C([N+](=O)[O-])C(c2cccc(Br)c2)C2=C(N1)c1ccccc1C2=O (centres undefined)	1.6µM	?	?	-	?	-
CCn1ncc([C@@H]2C[C@H]3CN(Cc4cccc(Cl)c4)C(=O)[C@]34CCCN24)c1C	-	-	-	-	-	-
CC(=O)c1c(C)[nH]c(C(=O)OCC(=O)Nc2cccc(S(=O)(=O)N3CCCC3)c2)c1C	2.31µM	?	14.6µM	-	-	-
COc1ccc(-c2cc(C(=O)NN=Cc3ccccc3[N+](=O)[O-])[nH]n2)cc1	.	.	.	.	.	-
O=C(Nc1ccc(Oc2ccc(NC(=O)Nc3ccc([N+](=O)[O-])cc3)cc2)cc1)Nc1ccc([N+](=O)[O-])cc1	18µM	?	16µM	-	?	-
CCOC(=O)NC(=O)/C(N=Nc1cccc(C(F)(F)F)c1)=C(\C)O	-	-	-	-	-	-
O=S1(=O)c2ccc(N3CCC[C@@H]3CO)cc2O[C@H]2CCN1C2	.	.	.	.	.	-
COc1ccc(C2c3c(n(CCCc4ccccc4)cnc3=N)Oc3ccc4ccccc4c32)cc1OC (centres undefined)	.	.	-	.	-	.
COc1ccccc1NS(=O)(=O)c1cccc(NC(=O)c2sc3ccccc3c2Cl)c1	?	?	9.2µM	-	-	-
CC(C)C[C@H]1COc2cccc(F)c2S(=O)(=O)N1C	.	.	.	.	.	-
Cc1cc2cc(CN(Cc3ccc4c(c3)OCO4)Cc3nnnn3C3CCCC3)c(=O)[nH]c2cc1C	-	?	?	-	-	-
CCC1=Nc2cc(C(=O)NCCCOC)ccc2Sc2ccc(Br)cc21	0.82µM	?	?	.	-	-
CN1CCN(c2oc(-c3ccccc3Cl)nc2S(=O)(=O)c2ccccc2)CC1	-	?	-	-	-	-
SMILES	KB-3-1 cytotox	KB-V1 MDR tox	Nrf2 block	Giardia kill	A549 viability	PI4K2A block
Clc1ccccc1Cn1nc(-c2ccccc2)nc1-c1ccccc1	-	15µM	-	-	-	-
CN(C)C=Nc1ccc(Cn2cnc3nc4ccc(Cl)cc4cc3c2=O)cc1	.	.	.	.	.	-
COc1cc(NC2CCCCC2O)c2nc(-c3ccc(Cl)cc3)ccc2c1 (centres undefined)	?	?	?	-	9.2µM	-
Cc1cccc(N=Nc2cnc(N)s2)c1	-	-	?	-	-	-
c1nc(NCC2CCCO2)c2ccc(-c3ccc4c(c3)OCO4)cc2n1 (centres undefined)	.	.	?	.	-	.
CCn1ccc2cc(S(=O)(=O)N3CCC(C(=O)NCC(C)c4ccccc4)CC3)ccc21 (centres undefined)	-	-	.	.	-	-
